Assay results from PubChem BioAssay (NCATS).
Records with an inconclusive call do not appear. The source made the active and inactive calls. The call rests on the fitted dose curve; in most records, active means well fitted cell-killing curve with a large enough effect; inconclusive means small, poorly fitted or top-dose-only effect, or effect the other way; inactive means flat fitted curve, though single readings scatter.

Key:
Assay in all cases: Primary qHTS to identify gynecologic anti-cancer compounds using libraries of approved drugs and bioactive compounds (AID 1345084); further: nearly all actives have a fitted effect of over 55% in size
Settings in all cases: Gynecologic cancer cell panel viability, ATPlite luminescence, 48 h; series mostly up to 57.5 µM
[1] = test system: OV90
Procedure, shortened: (§1)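 Cell viability after 48 h drug treatment, ATPlite luminescence readout; five doses.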

[2] = test system: PA-1
Procedure, shortened: as §1

[3] = test system: SKOV3
Procedure, shortened: as §1

[4] = test system: Tov-21-G
Procedure, shortened: as §1

[5] = test system: Tov112D
Procedure, shortened: as §1
On the % scale 0 is the no-effect control and ±100 the full control effect.

C/C=C/C=C/C=C/C(=O)N(C)C(C(=O)NC(C)C(=O)N1CCCC1C(N)=O)C(C)C (stereo not given)
inactive: Potency [1] | Potency [2] | Potency [3] | Potency [4] | Potency [5]

CC1=CCC[C@@H]2[C@](CCc3ccoc3)(C(=O)O)[C@H](C)CC[C@@]12C
inactive: Potency [1] | Potency [2] | Potency [3] | Potency [4] | Potency [5]

C[C@@]1(C(=O)O)CCC[C@@]2(C)C3=CC[C@H]4C[C@@]3(CC[C@H]12)CC4(O)CO (stereo not given in full)
inactive: Potency [1] | Potency [2] | Potency [3] | Potency [4] | Potency [5]

O=C(Nc1cc(-c2ccccc2)nn1-c1ccccc1)c1ccc([N+](=O)[O-])cc1
inactive: Potency [1] | Potency [2] | Potency [3] | Potency [4] | Potency [5]

CC(=O)OCC1OC(O[C@H]2CC[C@@]3(C)C(CC[C@]4(C)C3CC=C3[C@@H]5CC(C)(C)CC[C@]5(C(=O)O)CC[C@]34C)[C@]2(C)CO)C(O)C(O)C1OC1OC(C)C(O)C(OC2OCC(O)C(O)C2O)C1O (stereo not given in full)
inactive: activity change, negative = cytotoxicity [1] -3.49% [at 11.6 µM] | activity change, negative = cytotoxicity [2] -3.48% [at 11.6 µM] | activity change, negative = cytotoxicity [3] 19.9% [at 11.6 µM] | activity change, negative = cytotoxicity [4] 6.07% [at 11.6 µM] | activity change, negative = cytotoxicity [5] 0% [at 11.6 µM]

CC1=CC(=O)CC(C)(C)C1CCC(C)O[C@@H]1O[C@H](CO)[C@@H](O)[C@H](O)[C@H]1O (stereo not given in full)
inactive: Potency [1] | Potency [2] | Potency [3] | Potency [4] | Potency [5]

COc1cc(/C=C/C(=O)O[C@H]2[C@@H]3C=CO[C@@H](O[C@@H]4O[C@H](CO)[C@@H](O)[C@H](O)[C@H]4O)[C@@H]3[C@@]3(CO)O[C@@H]23)ccc1O
inactive: Potency [1] | Potency [2] | Potency [3] | Potency [4] | Potency [5]

CC1=C2C(=O)C=C(CO)C2C2OC(=O)C(CS(=O)(=O)O)C2C(OC(=O)Cc2ccc(O)cc2)C1 (stereo not given)
inactive: Potency [1] | Potency [2] | Potency [3] | Potency [4] | Potency [5]

C/C=C(/C)C(=O)OC1CC(C)(C)CC2C3=CCC4C5(C)CCC(OC6OC(C)C(OC7OC(C(=O)O)C(O)C(OC8OC(CO)C(O)C(O)C8OC8OC(CO)C(O)C(O)C8O)C7O)C(O)C6O)C(C)(C)C5CCC4(C)C3(C)C(OC(=O)/C=C/C=C/C=C/CCC)C(OC(C)=O)C12CO (stereo not given)
inactive: activity change, negative = cytotoxicity [1] -14.1% [at 6.55 µM] | activity change, negative = cytotoxicity [2] -0.509% [at 6.55 µM] | activity change, negative = cytotoxicity [3] -20.2% [at 6.55 µM] | activity change, negative = cytotoxicity [4] -0.72% [at 6.55 µM] | activity change, negative = cytotoxicity [5] 1.97% [at 6.55 µM]

O=C1OC(c2ccc(O)cc2)C(O)=C1Cc1ccccc1 (stereo not given)
inactive: Potency [1] | Potency [2] | Potency [3] | Potency [4] | Potency [5]

CC1=CCC2C(C)(C)CCCC2(C)C1CC12OC1C(O)C(CO)=CC2O (stereo not given)
inactive: Potency [1] | Potency [2] | Potency [3] | Potency [4] | Potency [5]

NC(Cc1c[nH]c2ccc(O)cc12)C(=O)O (stereo not given)
inactive: Potency [1] | Potency [2] | Potency [3] | Potency [4] | Potency [5]

CC1(C)C(=O)N2c3ccccc3C(O)(CC(C(=O)O)n3cnc4ccccc4c3=O)C2N1O (stereo not given)
inactive: Potency [1] | Potency [2] | Potency [3] | Potency [4] | Potency [5]

COc1cc(CO)ccc1O[C@@H]1O[C@H](CO)[C@@H](O)[C@H](O)[C@H]1O
inactive: Potency [1] | Potency [2] | Potency [3] | Potency [4] | Potency [5]

CC(=O)OC1CC(C(C)(C)O)OC2CCC3(C)OC4=C(C(=O)C=C5C(C)C(OC(C)=O)C6(C)C(C)OC546)C(O)C3C12C (stereo not given)
inactive: Potency [1] | Potency [2] | Potency [3] | Potency [4] | Potency [5]

CC1=C2CC(=O)C(C)CC/C=C(\C)CC2OC1=O (stereo not given)
inactive: Potency [1] | Potency [2] | Potency [3] | Potency [4] | Potency [5]

Cc1ccccc1-n1nc(-c2c(-c3ccc(F)cc3)nn3c2NC[C@@H](CO)C3)ccc1=O
inactive: Potency [1] | Potency [2] | Potency [3] | Potency [4] | Potency [5]

Cc1cc(-n2c(=O)[nH]c(=O)n(C)c2=O)ccc1Oc1ccc(SC(F)(F)F)cc1
inactive: Potency [1] | Potency [2] | Potency [3] | Potency [4] | Potency [5]

C[C@@H](NC(=O)c1cc(C(=O)N[C@@H](Cc2ccccc2)[C@H](O)CNC2CC2)cc(N(C)S(C)(=O)=O)c1)c1ccccc1
inactive: Potency [1] | Potency [2] | Potency [3] | Potency [4] | Potency [5]

C=C(C(=O)O)[C@@H]1CC[C@@]2(C)CCC[C@@](C)(O)[C@@H]2C1
inactive: Potency [1] | Potency [2] | Potency [3] | Potency [4] | Potency [5]

O=C(OCC1=CC(Cl)C(O)C(OC(=O)c2ccccc2)C1O)c1ccccc1 (stereo not given)
inactive: Potency [1] | Potency [2] | Potency [3] | Potency [4] | Potency [5]

C=CC(C)(O)CC/C=C(\C)C(=O)O[C@@H]1[C@@H](O)[C@H](OC(C)(C=C)CC/C=C(\C)C(=O)O[C@@H]2O[C@H](CO)[C@@H](O)[C@H](O)[C@H]2O)O[C@H](CO)[C@H]1OC(=O)/C(C)=C/CCC(C)(O)C=C (stereo not given in full)
inactive: activity change, negative = cytotoxicity [1] -1.43% [at 11.6 µM] | activity change, negative = cytotoxicity [2] 3.07% [at 11.6 µM] | activity change, negative = cytotoxicity [3] -0.696% [at 11.6 µM] | activity change, negative = cytotoxicity [4] 0.188% [at 11.6 µM] | activity change, negative = cytotoxicity [5] -0.614% [at 11.6 µM]
